Shiga inhibitor = A qHTS for Small Molecule Inhibitors of Shiga Toxin. Vero cells, Shiga toxin protein synthesis inhibition reporter. AID 2315, 2010. 290,000 compounds, 9.2% hits. inhibition, % at 38.7 µM; in the data active means inhibition mostly above about 28%, no sharp cut-off; inactive means mostly below about 43%
Tb PYK inh = qHTS of Trypanosoma Brucei Inhibitors; pyruvate kinase (Trypanosoma brucei), Q57TT1; 410,000 compounds, 0.12% hits; TbPYK enzyme, Kinase-Glo Plus ATP luminescence, 45 min; Potency, µM (doses to about 76.8 µM), usual class: inhibitors; further: nearly all actives have a fitted effect of over 50% in size
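Glycolytic pyruvate kinase of T. brucei was incubated with substrate, test compound and 130 uM ADP for 45 minutes at room temperature. Luminescent Kinase-Glo Plus signal was measured after 10 minutes.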
LmPK inhibitor = qHTS Assay for Inhibitors of Leishmania Mexicana Pyruvate Kinase (LmPK). purified LmPK, Kinase-Glo ATP luminescence, 1 h. Potency, µM (titrated, usually from 57.5 µM), hits mostly inhibitors. 290,000 compounds, 0.37% hits. AID 1721, 2009
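Pyruvate kinase activity monitored as ATP production (luciferase luminescence). Conditions: 0.1 nM enzyme, 0.5 mM PEP, 0.1 mM ADP, 1 h, RT; normalized against uninhibited and no-enzyme wells.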
RE007 growth inh = qHTS Assay for Inhibitors of the HIV-1 protein Vpr; AID 651644, 2012; 360,000 compounds, 0.21% hits; S. pombe RE007 Vpr strain, BacTiter-Glo ATP luminescence, 24 h; Potency, µM (titrated, usually from 92.2 µM), actives largely listed as inhibitors; active means well fitted falling curve with a large enough effect; inconclusive means small, poorly fitted or top-dose-only effect; inactive means no such curve, though single readings can be large or run the other way; further: nearly all actives have a fitted effect of over 50% in size
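Fission yeast RE007 carrying one integrated HIV-1 vpr copy, seeded at OD 0.01 in PMG+AL medium with 23 nL pinned compound. Grown 24 h at 30 degrees; viability read by BacTiter-Glo luminescence after 5 min.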
FBPA Giardia inh = qHTS Assay for Inhibitors of Fructose-1,6-bisphosphate Aldolase from Giardia Lamblia; purified Giardia FBPA; Potency, µM (highest dose often 59.6 µM), actives largely listed as inhibitors; 290,000 compounds, 0.71% hits; further: nearly all actives have a fitted effect of over 55% in size
Target sequence (A8B2U2 whole entry, looked up): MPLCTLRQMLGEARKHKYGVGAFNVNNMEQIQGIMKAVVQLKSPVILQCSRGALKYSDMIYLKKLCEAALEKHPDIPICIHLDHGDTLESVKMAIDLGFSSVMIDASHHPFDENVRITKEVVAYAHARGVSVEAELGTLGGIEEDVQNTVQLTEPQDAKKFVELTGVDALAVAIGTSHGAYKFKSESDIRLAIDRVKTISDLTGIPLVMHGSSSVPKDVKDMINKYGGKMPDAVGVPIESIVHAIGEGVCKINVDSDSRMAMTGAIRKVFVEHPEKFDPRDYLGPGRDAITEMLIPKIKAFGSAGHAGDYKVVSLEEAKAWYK
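Giardia FBPA (40 nM reagent) was preincubated 10 min at RT with compound (up to 57.5 uM final), then substrate plus GAPDH/TPI/NAD/arsenate coupling system with diaphorase/resazurin was added; resorufin fluorescence (525/598 nm) was read after 20 min.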
Cycloheximide cs = Cycloheximide Counterscreen for Small Molecule Inhibitors of Shiga Toxin. cell reporter, cycloheximide protein synthesis inhibition counterscreen. max response, %. 300,000 compounds, 12% hits. AID 2314, 2010; in the data active means max response mostly above about 13%, no sharp cut-off; inactive means mostly below about 14%; further: read at 38.3 µM for the half of the compounds with a filed dose
Numbers stand for hits; n = inactive; u = inconclusive; x = not tested or not shown. This is one part of a sample in which hits are shown more often than they occur. Unless noted, the call rests on the fitted dose curve; in most records, active means well fitted curve in the direction sought with a large enough effect; inconclusive means small, poorly fitted or top-dose-only effect, or another doubt; inactive means no such curve, though single readings can be large; an effect the other way counts as inactive or inconclusive.

SMILES | Shiga inhibitor | Tb PYK inh | LmPK inhibitor | RE007 growth inh | FBPA Giardia inh | Cycloheximide cs
O=C(CSc1nnc(-c2ccncc2)n1Cc1ccco1)c1ccc(Cl)cc1 | n | n | n | n | n | n
O=C(OCc1nnc(-c2ccccc2)o1)c1cccnc1Cl | n | n | n | n | n | 19.0
CC(C)C[C@H](NC(=O)[C@@H](Cc1c[nH]c2ccccc12)NC(=O)[C@H](Cc1ccc(O)cc1)NC(=O)[C@H](CO)NC(=O)[C@H](Cc1c[nH]c2ccccc12)NC(=O)[C@H](Cc1cnc[nH]1)NC(=O)[C@@H]1CCC(=O)N1)C(=O)N[C@@H](CCCN=C(N)N)C(=O)N1CCC[C@H]1C(=O)NCC(N)=O | n | x | x | x | n | n
CC1Cc2cc(-c3csc(N)n3)ccc2O1 (centres undefined) | 36 | n | n | n | n | 26
O=C(NC(=S)N1CCCc2ccccc21)c1ccccc1 | 69 | n | n | n | n | 25
O=C(c1c(Cl)nc2sccn12)N(C(=O)c1c(Cl)nc2sccn12)c1ccc(Cl)cn1 | 187.3 | n | n | n | n | 79.7
COc1ccc(-n2c(Cn3nc(C(F)(F)F)cc3C)n[nH]c2=S)cc1 | n | 3.2µM | n | n | n | n
CC1(C)CNC(=O)c2sc(NC(=O)c3ccccc3Cl)nc2C1 | n | n | n | n | n | 17
Cc1cn2c(=O)cc(COC(=O)COc3ccc(C)c(C)c3)nc2s1 | x | n | x | x | x | x
COc1ccc(-c2coc3ccc(OC4OC(COC(C)=O)C(OC(C)=O)C(OC(C)=O)C4OC(C)=O)c(OC(C)=O)c3c2=O)cc1 (centres undefined) | x | x | x | x | n | x
Cc1c(N/C=C/C(=O)c2cccs2)c(=O)n(-c2ccccc2)n1C | n | n | n | n | n | n
CSc1cccc(NC(=O)c2cnn3ccccc23)c1 | 76 | n | n | n | n | 45
Fc1ccc(Cn2ccc(-c3cnc(-c4ccccc4)s3)n2)cc1 | n | n | n | n | n | 39.3
C/C(N)=C(/C#N)C(=O)CSc1nnnn1-c1ccccc1 | n | n | n | n | n | n
CCOc1ccc(S(=O)(=O)N2CCCCC2)cc1NC(=O)Cc1ccsc1 | x | n | x | n | x | x
Cc1cc(C)n(CCOC(=O)c2sc3ccccc3c2Cl)n1 | n | n | n | n | n | 18.4
c1ccc(Oc2cc(-n3cncn3)ncn2)cc1 | 39 | n | n | n | n | n
O=C(COc1ccc([N+](=O)[O-])cc1Cl)N1CCc2ccccc21 | x | n | x | n | x | x
Cc1nnc(SCCOc2ccccc2)s1 | n | n | n | n | n | 26
CCSc1nc2ccccc2[nH]1 | n | n | n | n | n | n
COc1cccc(NC(=O)C(C)(C)C)c1 | x | n | x | n | x | x
COc1cc(-c2noc(-c3ccc(NCc4ccco4)c([N+](=O)[O-])c3)n2)cc(OC)c1OC | x | n | x | x | x | x
CCCCCCOc1ccc(C2C(=O)N(C3CCCCC3)CC(=O)N2C2CCCCC2)cc1 (centres undefined) | x | n | x | x | x | x
Cc1ccc(N=c2c([N+](=O)[O-])nn(-c3ccccc3)n2O)c(C)c1 | 98 | n | n | n | n | 32
c1ccc(CNc2ccc(CNc3ncn[nH]3)cc2)cc1 | n | n | n | n | n | 18
SMILES | Shiga inhibitor | Tb PYK inh | LmPK inhibitor | RE007 growth inh | FBPA Giardia inh | Cycloheximide cs
Cc1cc(CNC(=O)c2cc(-c3ccccc3)nc3ccccc23)nn1C | n | n | n | n | n | n
Nc1ccccc1C(=O)OCC(=O)c1ccc2c(c1)OCCO2 | 74 | n | 14µM | n | n | 31
NNC(=O)c1ccc(CSc2n[nH]c(=O)[nH]c2=O)cc1 | n | n | n | n | n | n
COc1ccc(C2CC(c3ccc(OC)cc3OC(C)=O)=NN2C(=O)c2ccccc2)cc1 (centres undefined) | n | n | n | n | n | 14
CCN1CCn2c3c(c4cc(C)ccc42)CCCC31 (centres undefined) | n | n | n | n | n | 25
CC(C)CNC(=S)N1CCN(c2nc(-c3ccc(Cl)cc3)cs2)CC1 | n | n | n | n | n | n
COc1ccccc1NC(=O)C1=C(C)Nc2c(C(=O)Nc3ccc(F)cc3)cnn2C1c1ccc(Cl)cc1 (centres undefined) | x | n | x | x | x | x
COc1cccc(-n2c(Cn3nc(C(F)F)cc3C(F)F)n[nH]c2=S)c1 | n | u | n | n | n | n
COc1ccc(-c2csc(NC(=O)C3=COCCO3)n2)c(OC)c1 | x | n | x | u | x | x
COc1ccc(CCN2CC(C(=O)N(C)CCOc3ccccc3)CCC2=O)cc1 (centres undefined) | n | n | n | n | x | 26
O=c1[nH]c(COc2ccccc2)nc2ccccc12 | 49 | n | n | n | n | 25
CC(=O)N1CCN(c2ccc(NC(=O)c3ccc4c(c3)OCCO4)cc2Cl)CC1 | n | n | n | n | u | 27.8
CCCCCCCCC#CCC#CCC#CCCCC(=O)O | x | x | x | x | n | x
COc1ccc2c(c1)CC/C(=C\Nc1ccc3c(c1)OCO3)C2=O | n | n | n | n | 7.92µM | 77.1
O=C(CN1C(=O)NC2(CCCCCC2)C1=O)Nc1ccc2c(c1)CCC2 | n | n | n | n | n | n
CN(Cc1ccccc1)C(=O)COC(=O)c1ccc[nH]c1=O | x | n | x | n | x | x
Cc1ccc(C(=O)NCCc2ccc(F)cc2)s1 | 58 | n | n | n | n | 59
CC(=O)OCC1=C[C@H]2[C@@H]3C(C)(C)[C@]3(OC(C)=O)C[C@@H](C)[C@]2(O)[C@@H]2C=C(C)C(=O)[C@@]2(O)C1 | n | x | x | x | n | n
C=CCN1C(=O)C2C(C(=O)NC3CCCC3)C3C=CC2(O3)C1C(=O)NC1CCCC1 (centres undefined) | n | n | n | n | n | n
CN(C)/C=N/c1ncc(C(=O)c2ccc3ccccc3c2)s1 | n | n | n | n | n | 33
CCOc1ccccc1CNC(=O)C1CCN(c2nnc(-n3c(C)ccc3C)s2)CC1 | x | n | x | x | x | x
Fc1ccc(NC(=S)NCCN2CCOCC2)cc1 | n | n | n | n | n | n
COc1ccc(NC(=O)c2ccc3c(SCC(=O)O)c4c(nc3c2)CCC4)c(OC)c1 | x | n | x | x | x | x
O=C(CC1CCCCC1)NCc1ccccc1Cl | n | n | n | n | n | 38
